Among the data in PubChem BioAssay (NCI) are growth values, retold here.

Test systems include EKVX NSCLC; SN12C renal; UO-31 renal; TK-10 renal; ACHN renal; CAKI-1 renal; A498 renal; MOLT-4 leukemia; SR leukemia; RPMI-8226 leukemia; OVCAR-8 ovarian; OVCAR-5 ovarian; SK-OV-3 ovarian; IGROV1 ovarian; OVCAR-3 ovarian; HS 578T breast; NCI/ADR-RES ovarian; OVCAR-4 ovarian; CCRF-CEM leukemia.
What all share (assay): NCI-60 one-dose screen, 48 h (100 = growth as untreated, 0 = no growth, -100 = all killed)
Conditions in all cases: 10 µM unless noted

This is part of a sample that, as a whole, favours compounds with a hit. Of some 83,000 tested, about 20% had one in any assay.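 Treatment: one concentration, 48 hours, 96-well format. Scoring: percent growth, with anything below 10 considered active.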 Active and inactive are the calls of the source.

As to `COc1ccc(-c2nc(SC(C)C)nc(NNC(N)=S)c2C#N)cc1`, the growth in the assay with EKVX NSCLC is 65.7% (inactive); with SN12C renal, 55.1% (inactive); with UO-31 renal it was 64.3% (inactive); in the assay with TK-10 renal it was 72.9% (inactive); in the assay on ACHN renal, 72.1% (inactive); in the assay on CAKI-1 renal, 42.3% (inactive). Also, the growth is 50.2% (inactive) in the assay on A498 renal; 32.1% (inactive) in the assay on MOLT-4 leukemia; 24.4% (inactive) with SR leukemia; 32.7% (inactive) in the assay with RPMI-8226 leukemia; 71.2% (inactive) in the assay on OVCAR-8 ovarian; 66% (inactive) in the assay on OVCAR-5 ovarian. Further, the growth is 73% (inactive) in the assay with SK-OV-3 ovarian; 52.6% (inactive) with IGROV1 ovarian; 18.2% (inactive) in the assay with OVCAR-3 ovarian; 54.9% (inactive) with HS 578T breast; 19.6% (inactive) with NCI/ADR-RES ovarian.

Consider `COc1ccc(-c2cc(-c3ccc(Nc4nc(Nc5ccc(Cl)cc5)nc(Nc5ccc(Cl)cc5)n4)cc3)nc(N)c2C#N)cc1`, for which the growth is -27.1% (active) with EKVX NSCLC; 58.3% (inactive) in the assay on SN12C renal; -46.7% (active) in the assay on UO-31 renal; -67.3% (active) with TK-10 renal; -59.5% (active) with ACHN renal; 44.2% (inactive) in the assay with CAKI-1 renal. The growth with A498 renal is 65.7% (inactive); in the assay on MOLT-4 leukemia, 15.9% (inactive); with SR leukemia, 5.37% (active); with RPMI-8226 leukemia, -23.5% (active); in the assay with OVCAR-8 ovarian it was 39.8% (inactive); with OVCAR-5 ovarian, 37% (inactive). Also, the growth was 14.6% (inactive) in the assay with OVCAR-4 ovarian; 104% (inactive) in the assay with SK-OV-3 ovarian; 6.53% (active) with IGROV1 ovarian; -15.5% (active) in the assay with OVCAR-3 ovarian; 29.2% (inactive) in the assay with HS 578T breast; 51% (inactive) in the assay with NCI/ADR-RES ovarian.

Turning to `OC(COc1ccccc1Cl)COc1ccccc1Cl`, the growth was 106% (inactive) in the assay on EKVX NSCLC; 97% (inactive) in the assay with SN12C renal; 82.1% (inactive) in the assay with UO-31 renal; 102% (inactive) in the assay with TK-10 renal; 97.3% (inactive) in the assay on ACHN renal; 106% (inactive) in the assay with CAKI-1 renal. Moreover, the growth in the assay on A498 renal is 85.2% (inactive); in the assay with CCRF-CEM leukemia, -46.3% (active); with MOLT-4 leukemia it was 92.3% (inactive); in the assay on OVCAR-8 ovarian, 109% (inactive); in the assay with OVCAR-5 ovarian it was 81.9% (inactive); with OVCAR-4 ovarian, 105% (inactive). The growth with SK-OV-3 ovarian is 107% (inactive); in the assay on IGROV1 ovarian it was 96.7% (inactive); in the assay on OVCAR-3 ovarian, 118% (inactive); in the assay with HS 578T breast it was 102% (inactive); in the assay with NCI/ADR-RES ovarian, 95.9% (inactive).

As to `COc1cc(C(=O)/C=C/c2c(-c3ccc(F)cc3)nc3sc(C)cn23)cc(OC)c1OC`, the growth in the assay on EKVX NSCLC is 17.4% (inactive); in the assay with SN12C renal, 56.3% (inactive); in the assay with UO-31 renal, 58% (inactive); in the assay on TK-10 renal, 52.2% (inactive); in the assay on ACHN renal it was 46.5% (inactive); in the assay with CAKI-1 renal, 32.8% (inactive). The growth is -1.47% (active) in the assay with A498 renal; 14.8% (inactive) in the assay with CCRF-CEM leukemia; -38.8% (active) in the assay with MOLT-4 leukemia; 22.5% (inactive) in the assay on OVCAR-8 ovarian; 143% (inactive) with OVCAR-5 ovarian; 24.4% (inactive) in the assay with OVCAR-4 ovarian. For the same compound, the growth with SK-OV-3 ovarian was 64.4% (inactive); in the assay with IGROV1 ovarian, 84.9% (inactive); with OVCAR-3 ovarian, 16.5% (inactive); in the assay with HS 578T breast it was 25.4% (inactive); in the assay on NCI/ADR-RES ovarian it was 2.75% (active).

In the case of `CCCCn1c(=O)c2c(nc(NCCc3ccc(O)c(O)c3)n2CCC)n(CCCC)c1=O`, the growth with EKVX NSCLC is 79.5% (inactive); in the assay with SN12C renal, 86.6% (inactive); with UO-31 renal, 56.7% (inactive); in the assay on TK-10 renal it was 85.8% (inactive); in the assay on ACHN renal it was 81% (inactive); with CAKI-1 renal, 100% (inactive). Also, the growth is 86.9% (inactive) in the assay with A498 renal; 36.6% (inactive) in the assay on CCRF-CEM leukemia; 74.8% (inactive) in the assay on RPMI-8226 leukemia; 75.5% (inactive) in the assay with OVCAR-8 ovarian; 97.9% (inactive) with OVCAR-5 ovarian; 45.5% (inactive) in the assay with OVCAR-4 ovarian. Further, the growth with SK-OV-3 ovarian was 96.3% (inactive); with IGROV1 ovarian, 82.5% (inactive); in the assay on OVCAR-3 ovarian, 65.2% (inactive); with HS 578T breast it was 66.5% (inactive); in the assay with NCI/ADR-RES ovarian it was 77.2% (inactive).

As for `Cn1cc(-c2csc(-c3cccc(F)c3)n2)c2cccnc21`, the growth in the assay on EKVX NSCLC is 21.3% [100 µM] (inactive); in the assay with SN12C renal, -65% [100 µM] (active); in the assay on UO-31 renal, -27.7% [100 µM] (active); in the assay with TK-10 renal it was -52.7% [100 µM] (active); with ACHN renal, -31.8% [100 µM] (active); in the assay on CAKI-1 renal it was -57.2% [100 µM] (active). Besides, the growth was -84.2% [100 µM] (active) with A498 renal; 4.1% [100 µM] (active) in the assay on MOLT-4 leukemia; 0.511% [100 µM] (active) with SR leukemia; 1.57% [100 µM] (active) in the assay with OVCAR-8 ovarian; -52.4% [100 µM] (active) in the assay with OVCAR-5 ovarian; -44.8% [100 µM] (active) with OVCAR-4 ovarian. Also, the growth in the assay with SK-OV-3 ovarian is -20.8% [100 µM] (active); in the assay on IGROV1 ovarian it was -22.6% [100 µM] (active); in the assay on OVCAR-3 ovarian, -44.7% [100 µM] (active); in the assay on HS 578T breast it was 15.9% [100 µM] (inactive); in the assay on NCI/ADR-RES ovarian it was -34.4% [100 µM] (active).

`CCc1c2c(nc3ccc(OC(=O)NCc4ccc(B5OC(C)(C)C(C)(C)O5)cc4)cc13)-c1cc3c(c(=O)n1C2)COC(=O)[C@]3(O)CC`: the growth with EKVX NSCLC was 35.3% (inactive); with SN12C renal, -0.279% (active); with UO-31 renal, -67.7% (active); with TK-10 renal it was 0.387% (active); with ACHN renal, -61.5% (active); in the assay with CAKI-1 renal, -43.3% (active). The growth was -63.1% (active) in the assay with A498 renal; 19.8% (inactive) in the assay with CCRF-CEM leukemia; 10.1% (inactive) in the assay on RPMI-8226 leukemia; 4.49% (active) in the assay with OVCAR-8 ovarian; -12.3% (active) in the assay on OVCAR-5 ovarian; 6.46% (active) with OVCAR-4 ovarian. For the same compound, the growth was -1.86% (active) in the assay with SK-OV-3 ovarian; 11% (inactive) in the assay with IGROV1 ovarian; -24.7% (active) with OVCAR-3 ovarian; 23.4% (inactive) in the assay with HS 578T breast; -6.58% (active) with NCI/ADR-RES ovarian.

Take `CCN(CC)CCCNc1ccc(Nc2ccc(OC)cc2)cc1`: the growth in the assay on EKVX NSCLC is 81.1% (inactive); in the assay with SN12C renal, 92.3% (inactive); with UO-31 renal, 48% (inactive); with TK-10 renal, 88.2% (inactive); in the assay with ACHN renal, 94.1% (inactive); with CAKI-1 renal, 84.5% (inactive). Besides, the growth is 55.3% (inactive) with A498 renal; 32.7% (inactive) in the assay on MOLT-4 leukemia; 52.9% (inactive) in the assay on SR leukemia; 64.5% (inactive) in the assay with RPMI-8226 leukemia; 83.1% (inactive) with OVCAR-8 ovarian; 108% (inactive) in the assay on OVCAR-5 ovarian. Besides, the growth in the assay on OVCAR-4 ovarian was 84.6% (inactive); with SK-OV-3 ovarian, 106% (inactive); in the assay on IGROV1 ovarian, 37.6% (inactive); with OVCAR-3 ovarian it was 59.6% (inactive); in the assay on NCI/ADR-RES ovarian, 94.7% (inactive).

As for `O=[N+]([O-])c1ccc(-c2cc(-c3ccc(Nc4nc(Nc5ccc(Cl)cc5)nc(Nc5ccc(Cl)cc5)n4)cc3)no2)cc1`, the growth in the assay on EKVX NSCLC is 92.9% (inactive); in the assay on SN12C renal, 97.6% (inactive); in the assay on UO-31 renal it was 78.8% (inactive); with TK-10 renal, 105% (inactive); with ACHN renal, 94.5% (inactive); with CAKI-1 renal, 115% (inactive). The growth with A498 renal is 88.2% (inactive); in the assay with MOLT-4 leukemia, -19.7% (active); in the assay with RPMI-8226 leukemia it was 34.7% (inactive); in the assay with OVCAR-8 ovarian, 99% (inactive); in the assay on OVCAR-5 ovarian, 70.7% (inactive); with OVCAR-4 ovarian, 31.4% (inactive). Moreover, the growth in the assay on SK-OV-3 ovarian is 107% (inactive); with IGROV1 ovarian, 92% (inactive); in the assay with OVCAR-3 ovarian, 241% (inactive); in the assay with HS 578T breast, 99.9% (inactive); in the assay on NCI/ADR-RES ovarian it was 75.3% (inactive).

With `O=C(/C=C/c1c(Cl)nc2sccn12)c1nccs1`, the growth in the assay on EKVX NSCLC was 97.5% (inactive); in the assay with SN12C renal, 89% (inactive); in the assay with TK-10 renal, 118% (inactive); with ACHN renal, 89.1% (inactive); in the assay with CAKI-1 renal it was 78.8% (inactive); with A498 renal, 72.2% (inactive). Besides, the growth in the assay with CCRF-CEM leukemia was 93.4% (inactive); with MOLT-4 leukemia it was 89.3% (inactive); with RPMI-8226 leukemia, 83.7% (inactive); with OVCAR-8 ovarian, 93.9% (inactive); with OVCAR-5 ovarian it was 73.2% (inactive); in the assay on OVCAR-4 ovarian, 109% (inactive). Moreover, the growth in the assay with SK-OV-3 ovarian was 89.8% (inactive); with IGROV1 ovarian it was 101% (inactive); with OVCAR-3 ovarian, 90.9% (inactive); in the assay on HS 578T breast it was 65.5% (inactive); in the assay with NCI/ADR-RES ovarian, 99.3% (inactive).

As to `COc1ccccc1N1C(=O)/C(=C/C2=Cc3ccccc3OC2)SC1=S`, the growth in the assay with EKVX NSCLC is 95.3% (inactive); in the assay with SN12C renal, 97.4% (inactive); in the assay on UO-31 renal, 88.3% (inactive); in the assay on TK-10 renal it was 84.3% (inactive); in the assay with ACHN renal it was 96.9% (inactive); in the assay with CAKI-1 renal, 85.2% (inactive). Moreover, the growth in the assay with A498 renal was 40.7% (inactive); with CCRF-CEM leukemia, 90.5% (inactive); in the assay on MOLT-4 leukemia, 94.6% (inactive); with RPMI-8226 leukemia it was 91.4% (inactive); in the assay on OVCAR-8 ovarian it was 102% (inactive); with OVCAR-4 ovarian, 83.2% (inactive). Moreover, the growth is 95.2% (inactive) in the assay on SK-OV-3 ovarian; 97.2% (inactive) in the assay on IGROV1 ovarian; 101% (inactive) in the assay with OVCAR-3 ovarian; 94.6% (inactive) with HS 578T breast; 109% (inactive) with NCI/ADR-RES ovarian.

For the compound `CNC(=O)CCN1CCN(CC/C=C2\c3ccccc3Sc3ccc(Cl)cc32)CC1`, the growth with EKVX NSCLC was 103% (inactive); in the assay with SN12C renal, 95.5% (inactive); in the assay with UO-31 renal, 53.9% (inactive); in the assay on TK-10 renal, 81.4% (inactive); in the assay on ACHN renal, 94.3% (inactive); in the assay with CAKI-1 renal, 94% (inactive). Further, the growth with A498 renal is 74.5% (inactive); in the assay on CCRF-CEM leukemia, 90.2% (inactive); in the assay on MOLT-4 leukemia, 50.9% (inactive); with RPMI-8226 leukemia, 70.1% (inactive); in the assay on OVCAR-8 ovarian, 88.5% (inactive); in the assay on OVCAR-4 ovarian it was 105% (inactive). For the same compound, the growth with SK-OV-3 ovarian was 122% (inactive); with OVCAR-3 ovarian, 57.8% (inactive); in the assay on HS 578T breast, 65.4% (inactive); with NCI/ADR-RES ovarian it was 98.3% (inactive).
